Bioassay records deposited in PubChem BioAssay by National Center for Advancing Translational Sciences (NCATS).
This excerpt belongs to a sample that is enriched for hits.
NS1 function inh: qHTS Assay for Inhibitors of Influenza NS1 Protein Function; Potency, µM (series often up to 46.1 µM); actives 0.4% (n = 270,000); calls by dose curve; also: actives are rising curves; nearly all actives have a fitted effect of over 50% in size
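Read-out: OD600 growth recovery of NS1-expressing budding yeast. Cells grown overnight at 30C in -URA glucose medium, washed, resuspended and diluted 1:100 in 2% galactose assay medium, pH 6.0. Same strain lacking NS1 served as positive control.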
AmpC detergent: qHTS Inhibitors of AmpC Beta-Lactamase (assay with detergent). AmpC hydrolysis of nitrocefin, absorbance 480 nm, 0.01% Triton. Potency, µM (titrated, usually from 114 µM), actives largely listed as inhibitors. P00811. actives 0.041% (n = 370,000); also: nearly all actives have a fitted effect of over 25% in size
Target sequence (P00811 whole entry, looked up): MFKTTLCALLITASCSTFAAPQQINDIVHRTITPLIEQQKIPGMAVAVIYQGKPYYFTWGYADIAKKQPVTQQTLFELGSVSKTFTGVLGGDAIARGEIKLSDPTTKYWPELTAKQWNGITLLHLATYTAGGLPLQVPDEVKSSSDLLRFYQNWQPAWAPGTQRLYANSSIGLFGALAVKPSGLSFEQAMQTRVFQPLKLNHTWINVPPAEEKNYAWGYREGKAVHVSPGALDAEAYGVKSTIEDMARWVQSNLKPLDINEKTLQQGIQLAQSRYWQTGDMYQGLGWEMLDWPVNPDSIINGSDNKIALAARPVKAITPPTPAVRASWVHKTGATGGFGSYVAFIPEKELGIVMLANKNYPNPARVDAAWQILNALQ
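AmpC (5.3 nM in the dispensed reagent) in 20 mM phosphate pH 7.0 with 0.01% (detergent screen) or 0.0001% Triton X-100 was preincubated with compounds for 15 min at room temperature. Nitrocefin was then added from an 800 uM solution, and hydrolysis was followed at 480 nm.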
CHX counter: Cycloheximide Counterscreen for Small Molecule Inhibitors of Shiga Toxin | max response, % | actives 12% (n = 300,000) | cell reporter, cycloheximide protein synthesis inhibition counterscreen; in the data active = max response mostly above about 13%, no sharp cut-off; inactive = mostly below about 14%; also: read at 38.3 µM for the half of the compounds with a filed dose
AmpC no deterg: qHTS Inhibitors of AmpC Beta-Lactamase (assay without detergent); P00811; AmpC nitrocefin hydrolysis, absorbance 480 nm, 0.0001% Triton; Potency, µM (series often up to 57.1 µM), hits mostly inhibitors; actives 0.52% (n = 330,000); also: nearly all actives have a fitted effect of over 20% in size
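AmpC (5.3 nM in the dispensed reagent) in 20 mM phosphate pH 7.0 with 0.01% (detergent screen) or 0.0001% Triton X-100 was preincubated with compounds for 15 min at room temperature. Nitrocefin was then added from an 800 uM solution, and hydrolysis was followed at 480 nm.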
Shiga toxin inh: A qHTS for Small Molecule Inhibitors of Shiga Toxin. AID 2315, 2010. actives 9.2% (n = 290,000). Vero cells, Shiga toxin protein synthesis inhibition reporter. inhibition, % at 38.7 µM; in the data active = inhibition mostly above about 28%, no sharp cut-off; inactive = mostly below about 43%
Hits are given with their value. Unless noted, calls follow the shape of the dose curve; as a rule, active = well fitted curve in the direction sought with a large enough effect; inconclusive = small, poorly fitted or top-dose-only effect, or another doubt; inactive = no such curve, though single readings can be large; an effect the other way counts as inactive or inconclusive.

Results for O=C(Nc1ccc(F)cc1)C1CCN(c2nc3ccccc3n3cccc23)CC1 ?
AmpC detergent: inactive

What do the screens show for `CC1CN(C(=O)c2ccc(COc3ccc4ccccc4c3)o2)CC(C)O1` (stereo not drawn)?
NS1 function inh: inactive; AmpC detergent: inactive; CHX counter: 27.3; AmpC no deterg: inactive; Shiga toxin inh: 57.2

Results for CSc1nc(-c2ccc(Cl)cc2)nn1C(=O)c1ccccc1 ?
NS1 function inh: inactive; AmpC detergent: inactive; CHX counter: 24.2; AmpC no deterg: inactive; Shiga toxin inh: 112.5

How did CC1CN(C(=O)CSc2nnc(-c3ccncc3)n2-c2ccccc2)CC(C)O1 (stereo not drawn) do in these assays?
NS1 function inh: inactive; AmpC detergent: inactive; CHX counter: inactive; AmpC no deterg: inactive; Shiga toxin inh: inactive

What do the screens show for `Nc1cc(=O)[nH]c(SCC(=O)N2N=C(c3ccc(Cl)cc3)CC2c2ccco2)n1` (stereo not drawn)?
NS1 function inh: inactive; AmpC detergent: inactive; CHX counter: inactive; AmpC no deterg: inactive; Shiga toxin inh: inactive

How did Nc1nc(CSCCO)nc(Nc2ccc(F)cc2)n1 do in these assays?
NS1 function inh: inactive; AmpC detergent: inactive; CHX counter: 25.2; AmpC no deterg: inactive; Shiga toxin inh: inactive

What do the screens show for `CCn1cc(S(=O)(=O)N2CCc3ccccc3C2)cn1`?
NS1 function inh: inactive; AmpC detergent: inactive; CHX counter: inactive; AmpC no deterg: inactive; Shiga toxin inh: inactive

Results for O=C(Nc1ccc(-c2nc3ccccc3o2)cc1)C1CCCO1 (stereo not drawn) ?
NS1 function inh: inactive; AmpC detergent: inactive; CHX counter: 37.3; AmpC no deterg: inactive; Shiga toxin inh: 73.4

How did CCCOc1ccc(S(=O)(=O)Nc2ccccn2)c2ccccc12 do in these assays?
NS1 function inh: inactive; AmpC detergent: inactive; CHX counter: inactive; AmpC no deterg: inactive

What do the screens show for `Nc1nc2ccc(N3CCOCC3)cc2s1`?
NS1 function inh: inactive; AmpC detergent: inactive; CHX counter: 34; AmpC no deterg: inactive; Shiga toxin inh: 32

How did Cc1nnc(SCC(=O)c2ccc(C(C)C)cc2)s1 do in these assays?
NS1 function inh: inactive; AmpC detergent: inactive; CHX counter: 31; AmpC no deterg: inactive; Shiga toxin inh: 74

How did Cc1ccoc1C(=O)Nc1ccc2ccccc2c1 do in these assays?
NS1 function inh: inactive; AmpC detergent: inactive; CHX counter: 41; AmpC no deterg: inactive; Shiga toxin inh: inactive

Results for O=C(NCc1ccccc1Cl)c1cc(-c2ccccc2)n[nH]1 ?
AmpC detergent: inactive

Results for COc1ccc(-c2nc3cc(NC(=S)NC(=O)Cc4ccccc4)ccc3o2)cc1 ?
NS1 function inh: inactive; AmpC detergent: inactive; CHX counter: 35; AmpC no deterg: inactive; Shiga toxin inh: inactive

Results for Cc1ccc2cc3c(nc2c1)OCC3 ?
NS1 function inh: inactive; AmpC detergent: inactive; CHX counter: 32.0; AmpC no deterg: inactive; Shiga toxin inh: 47.4

What do the screens show for `O=C(Nc1nc(-c2cc3ccccc3oc2=O)cs1)c1ccc(Br)o1`?
NS1 function inh: inactive; AmpC detergent: inactive; CHX counter: inactive; AmpC no deterg: inactive; Shiga toxin inh: inactive

Results for COc1cc(C2CC(=O)Oc3cc(C)c(Cl)cc32)cc(OC)c1OC (stereo not drawn) ?
CHX counter: inactive; Shiga toxin inh: inactive

How did COC(=O)[C@]1(C)N[C@H](c2ccc(SC3CCCCC3)c(OC)c2)[C@@H]2C(=O)N(C)C(=O)[C@@H]21 do in these assays?
AmpC detergent: inactive; AmpC no deterg: inactive

What do the screens show for `CCOC(=O)Cc1c(C)nc2c(-c3cccc(Br)c3)cnn2c1C`?
NS1 function inh: inactive; AmpC detergent: inactive; CHX counter: inactive; AmpC no deterg: inactive; Shiga toxin inh: inactive

Results for Cc1ccc(C2=Nc3ccccc3N=C(c3ccc(F)cc3)C2)c(O)c1 ?
AmpC detergent: inactive

What do the screens show for `CN(CC(=O)NCCc1ccccc1)S(=O)(=O)c1ccc(Br)s1`?
NS1 function inh: inactive; AmpC detergent: inconclusive; CHX counter: 28; AmpC no deterg: inactive; Shiga toxin inh: 46

What do the screens show for `Cc1ccc(Sc2ncccc2COC(=O)NC(C)C)cc1`?
AmpC detergent: inactive; CHX counter: 36.6; AmpC no deterg: inactive; Shiga toxin inh: 117.6

What do the screens show for `Cc1ccc(NC(=O)Cc2ccc(NC(=O)N3CCCCc4ccccc43)cc2)cc1Cl`?
AmpC detergent: inactive

Results for Cc1ccc(-c2noc(CCCc3ccccc3)n2)cc1 ?
NS1 function inh: inconclusive; AmpC detergent: inactive; CHX counter: 30.7; AmpC no deterg: inactive; Shiga toxin inh: 62.2

What do the screens show for `COc1cccc(NC(=O)Nc2ccc3nc(C)c(C)nc3c2)c1`?
NS1 function inh: inactive; AmpC detergent: inconclusive; CHX counter: inactive; AmpC no deterg: inactive; Shiga toxin inh: inactive

Results for CCc1nc(SCC(=O)Nc2ccccc2C)n[nH]1 ?
NS1 function inh: inactive; AmpC detergent: inconclusive; CHX counter: inactive; AmpC no deterg: inactive; Shiga toxin inh: inactive

Results for O=C(Nc1sc2c(c1C(=O)Nc1ccccc1)CCC2)c1ccc(Br)cc1 ?
AmpC detergent: inactive

What do the screens show for `O=C(Nc1ccc(Cl)cc1)Nc1ccccc1Sc1ncc([N+](=O)[O-])s1`?
NS1 function inh: inactive; AmpC detergent: inactive; CHX counter: 33.7; AmpC no deterg: inactive; Shiga toxin inh: 62.9

How did c1ccc(NNC2=NCCS2)cc1 do in these assays?
NS1 function inh: inactive; AmpC detergent: inactive; CHX counter: inactive; AmpC no deterg: inactive; Shiga toxin inh: inactive

What do the screens show for `Cc1ccccc1NCC(=O)N/N=C/c1c(C)c(C(=O)c2ccc(Cl)cc2)n2ccccc12`?
NS1 function inh: inactive; AmpC detergent: inactive; CHX counter: inactive; AmpC no deterg: inconclusive; Shiga toxin inh: inactive

How did Cc1cc(C(=O)CN2C(=O)NC3(CCCCC3)C2=O)c(C)n1Cc1ccco1 do in these assays?
AmpC detergent: inactive; CHX counter: 41; AmpC no deterg: inactive; Shiga toxin inh: 89

Results for COc1ccccc1C(=O)NNC(=O)c1ccc(Br)o1 ?
NS1 function inh: inactive; AmpC detergent: inactive; CHX counter: 43.9; AmpC no deterg: inactive; Shiga toxin inh: 82.1

What do the screens show for `c1ccc(CCNc2ncnc3sccc23)nc1`?
NS1 function inh: inactive; AmpC detergent: inactive; CHX counter: 35.1; AmpC no deterg: inactive; Shiga toxin inh: 73.0

What do the screens show for `CCOCCCNC(=O)CN1C(=O)CCn2nc(-c3cccn3C)cc21`?
AmpC detergent: inactive

Results for O=C(COCc1cc(-c2cccs2)on1)N1CCN(c2ccccc2)CC1 ?
AmpC detergent: inactive
